The values below come from PubChem BioAssay.

The nature of test [1]: inhibitors of TNFa-induced NFkB p65 translocation, primary screen, imaging, HUVEC, MLSMR starter and 10KST1 sets (AID 438;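 active = inhibition above 20% together with a positive visual image hit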;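 also: compound added about 3h40 before a 20 min TNFalpha stimulation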;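 as to inhibition: signal is the nuclear over cytoplasmic p65 intensity ratio per well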). As to conditions: HUVEC TNFa-induced p65 nuclear translocation; cell count: measured here: nuclei count (cytotoxicity indicator), at 2.08 µM; inhibition: at 2 µM, stronger effect = higher value, 0% TNFa-plus-vehicle, 100% no-TNFa wells.
The nature of test [2]: reduction of polyQ htt aggregates in cells – imaging, exon1htt(103Q)mCFP cells, high-content imaging, primary screen (AID 483;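 active = visual image review flags a hit and inhibition of aggregation exceeds 20%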;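 also: compound exposure lasted 3 days before fixation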;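 as to nuclei count: percent of the per-plate median nuclei count of sample wells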). The following applies: exon1htt(103Q)mCFP cell line, aggregate imaging, at 2 µM; inhibition of aggregation: stronger effect = higher value; nuclei count: measured here: cell count, toxicity.
Test [3] can be described thus: endothelial E-selectin expression blockers – imaging, HUVEC, immunofluorescence, MLSMR starter and 10KST1 sets, primary screen (AID 487;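 active = visually confirmed hit in the image check and inhibition above 20%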;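 as to inhibition: signal is fraction of cell area covered by stained E-selectin grains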;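 as to nuclei count: 100% = median nuclei count of all wells on the same plate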). The following applies: HUVEC TNFalpha-induced E-selectin immunofluorescence imaging, at 2 µM; inhibition: stronger effect = higher value; nuclei count: measured here: cell number, toxicity.
Test [4] can be described thus: Primary imaging screen for DUSP6 inhibitors that restore phospho-Erk in transfected HeLa cells, chemical complementation (AID 609;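 active = compounds giving at least 50% inhibition in the cell-based MKP-3 phosphatase rescue imaging test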;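 as to inhibition: phospho-Erk level distribution per well compared with pooled transfected vehicle control wells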). As to conditions: HeLa MKP-3 transfected, phospho-Erk imaging KS statistic, at 10 µM, cells stimulated with TPA for 15 min.
In test [5] the target is Dual specificity protein phosphatase 6 (Homo sapiens) (UniProt Q16828). The description is as above. The following applies: HeLa MKP-3 transfected, phospho-Erk imaging KS statistic; at 10 µM; stronger effect = higher value; cells stimulated with TPA for 15 min.
Chain of Dual specificity protein phosphatase 6 (Homo sapiens) (Q16828 whole entry, looked up): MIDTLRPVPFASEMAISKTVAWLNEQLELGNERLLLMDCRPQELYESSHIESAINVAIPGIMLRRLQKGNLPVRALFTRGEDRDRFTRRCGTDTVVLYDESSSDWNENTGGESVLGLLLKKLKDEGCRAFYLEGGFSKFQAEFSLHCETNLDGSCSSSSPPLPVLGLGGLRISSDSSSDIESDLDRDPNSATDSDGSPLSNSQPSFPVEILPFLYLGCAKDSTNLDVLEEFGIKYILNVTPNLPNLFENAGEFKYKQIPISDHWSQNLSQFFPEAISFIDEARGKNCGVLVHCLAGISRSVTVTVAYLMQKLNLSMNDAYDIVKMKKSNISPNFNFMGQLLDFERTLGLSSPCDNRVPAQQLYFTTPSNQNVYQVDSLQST
Test [6] addresses Voltage-gated potassium channel subunit beta-2 (Rattus norvegicus) (UniProt P62483). As to the kind of experiment: inhibitors of rat Kvbeta2 reductase activity – biochemical, NADPH fluorescence, primary screen (AID 622;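 active = fluorescence slope higher than the sample average by over 3 SD, cut at about -0.22 in these data, passing the limit was not always enough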;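 also: slope of raw intensity against log time taken from 70 to 1610 s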). As to conditions: recombinant KvBeta, 4-cyanobenzaldehyde reduction, at 10 µM, stronger effect = higher value.
The target is the same in test [7]. The test is described as follows: enhancers of rat Kvbeta2 NADPH turnover – biochemical, NADPH fluorescence, primary screen (AID 623;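 active = NADPH fluorescence slope more negative than the mean of all samples by about 3 SD, 99.7% confidence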;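 also: fluorescence intensity change per second fitted from 20 to 320 s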). The following applies: Recombinant KvBeta, NADPH fluorescence decrease slope, 10 min; at 10 µM; stronger effect = lower value.
The target of test [8] is Alpha-2C adrenergic receptor (Homo sapiens) (UniProt P18825). As to the kind of experiment: compounds altering alpha2C-coupled GIRK flux – cell-based, HEK293 alpha2C/GIRK1/2, thallium flux, primary screen (AID 624;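 active = fluorescence slope after compound addition differing from the mean of all screened samples at 99.7% confidence, in either direction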;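 also: slope of fluorescence ratio to pre-addition baseline per second over 15 to 24 s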). The following applies: thallium flux BTC fluorescence, at 10 µM, actives lie on both sides.
Chain of Alpha-2C adrenergic receptor (Homo sapiens) (P18825 whole entry, looked up): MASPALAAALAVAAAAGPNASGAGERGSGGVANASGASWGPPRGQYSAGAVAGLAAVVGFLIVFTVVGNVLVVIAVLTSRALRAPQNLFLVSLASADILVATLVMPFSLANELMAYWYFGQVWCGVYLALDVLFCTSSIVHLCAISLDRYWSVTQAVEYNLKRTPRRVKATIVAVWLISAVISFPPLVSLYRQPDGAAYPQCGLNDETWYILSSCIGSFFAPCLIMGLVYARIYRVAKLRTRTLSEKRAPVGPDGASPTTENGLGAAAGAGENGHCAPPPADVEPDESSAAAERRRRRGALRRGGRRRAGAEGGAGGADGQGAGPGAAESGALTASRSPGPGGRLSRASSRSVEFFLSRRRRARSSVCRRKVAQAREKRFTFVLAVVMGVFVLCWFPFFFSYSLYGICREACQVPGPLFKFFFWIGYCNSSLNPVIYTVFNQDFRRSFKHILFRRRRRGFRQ
The nature of test [9]: inhibitors of larval lipid processing in zebrafish, primary screen, whole organism, PED6 fluorescence, gall bladder and intestine (AID 686;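 active = a full or partial loss of lipid-probe fluorescence in the fish gall bladder, intestine or both, judged by eye; inactive = no fluorescence loss, or compound toxic to the fish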;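 also: larvae 5 to 7 days old with five fish per well; signal comes from phospholipase A2 cleavage of quenched PED6 carried via bile; overnight exposure to compound and PED6 before scoring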). As to conditions: Zebrafish larvae PED6 lipid processing, fluorescence scoring; screened at 20 µM (by protocol).
A short description of test [10]: loss of swimming-algae plug formation – whole organism, Chlamydomonas reinhardtii, WT vs cilia-less mutant, absorbance, 96-well, primary screen (AID 463189).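 Also: 0% = wild type cc124 cells in DMSO and 100% = ciliumless bld1 mutant cells.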 The following applies: Chlamydomonas reinhardtii gravitaxis, OD600 absorbance, 2 days; at 10 µM; stronger effect = higher value.
Test [11] in a line: blockers of RIG-like receptor reporter activation – cell-based, Sendai virus stimulus, luciferase, 10K MLSCN set, TLR/RLR signaling modifier project, primary screen (AID 602276;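 active = inhibition at or above 50% at 10 µM; inactive = inhibition below 50%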;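 also: firefly luciferase from ISG56 promoter only with Renilla not read in this screen; 0% = Sendai virus plus DMSO and 100% = medium plus DMSO without virus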). The following applies: HEK293 RL24 IRF3 luciferase reporter, at 10 µM, stronger effect = higher value.
A short description of test [12]: TLR3 IRF3 reporter activation blockers – cell-based, poly I:C stimulus, luciferase, 10K MLSCN set, primary screen (AID 602277;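 active = inhibition of the reporter signal at or above 50%; inactive = inhibition below 50%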). The following applies: HEK293-TLR3 RL24 IRF3 luciferase reporter, at 10 µM, stronger effect = higher value. On the technique in general: A reporter such as luciferase makes a cellular process visible.
Setting [13] is: measured here: cell density z-score.
Where [14] appears, read: measured here: nuclear c-Myc green intensity z-score.
[15] abbreviates: measured here: nuclear pErk red intensity z-score, stronger effect = higher value.

Values joined by “and” are separate entries in the source; they are usually repeats but may differ in a detail not shown here. Equal entries are not always repeated. Active and inactive are the calls of the source.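 The calls were made as follows, unless noted: active = inhibition at or above 50% relative to wild type and mutant plate controls; inactive = inhibition below 50%.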

Chain of Voltage-gated potassium channel subunit beta-2 (Rattus norvegicus) (P62483 whole entry, looked up): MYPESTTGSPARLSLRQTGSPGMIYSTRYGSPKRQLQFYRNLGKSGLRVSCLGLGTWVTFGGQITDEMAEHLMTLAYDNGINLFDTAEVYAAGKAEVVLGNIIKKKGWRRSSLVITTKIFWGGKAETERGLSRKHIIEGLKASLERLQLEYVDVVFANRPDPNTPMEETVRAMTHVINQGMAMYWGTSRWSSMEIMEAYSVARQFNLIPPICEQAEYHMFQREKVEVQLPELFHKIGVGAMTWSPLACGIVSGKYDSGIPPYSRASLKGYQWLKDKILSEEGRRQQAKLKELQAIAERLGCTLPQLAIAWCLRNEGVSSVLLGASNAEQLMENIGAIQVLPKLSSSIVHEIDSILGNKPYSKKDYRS

What is called inhibition is the drop in the measured response relative to a control, in per cent. Turning to `COC(=O)CCC(=O)CN`, in test [1], the cell count was 462. In addition, the inhibition was -0.2% (inactive) in test [1]; -32.6% (inactive) in test [3]; 14.6% (inactive) in test [5]; -6.73% (inactive) in [10]; 5.54% (inactive) in [11]; 25.1% (inactive) in test [12]. Besides, the inhibition of aggregation in test [2] was 0.3% (inactive). Besides, the nuclei count in test [2] stood at 95.2%; in test [3], 108%. Further, the z-score in test [4] (setting [13]) is -0.857; in test [4] (setting [14]), 0.817; in test [4] (setting [15]) it was -0.467. The fluorescence slope in [6] is -0.446 (inactive). In addition, the NADPH fluorescence slope in [7] is -6.5e-05 (inactive). Further, the slope in [8] was 0.00417 (inactive). In addition, in test [9], the compound was classed as inactive.

Take `CC(C)C1Cc2c(C#N)c(N)sc(=S)c2CO1` (stereo not given): the cell count in test [1] amounted to 487. Besides, the inhibition in test [1] was 4.7% (inactive); in [3] it was -98.3% (inactive); in [5], 14% (inactive); in test [10], 27.2% (inactive); in test [11], -3.04% (inactive); in test [12], 12.1% (inactive). For the same compound, the inhibition of aggregation in test [2] was 2.2% (inactive). Further, the values for the nuclei count in test [2] and in test [3] were 102% and 146%, respectively. For the same compound, the z-score in test [4] (setting [13]) was 1.33; in test [4] (setting [14]) it was -0.895; in test [4] (setting [15]), 0.775. Also, the fluorescence slope in [6] is -0.291 (inactive). Besides, in [7], the NADPH fluorescence slope was 1.2e-05 (inactive). Moreover, the slope in [8] is 0.0021 (inactive). In addition, the outcome in [9] was inactive.

As for `Cn1cnc2c1c(=O)[nH]c(=O)n2C`, in test [1], the cell count worked out at 544. The inhibition was -10.8% (inactive) in test [1]; -30.6% (inactive) in test [3]; -6.41% (inactive) in test [5]; 8.14% (inactive) and 20.9% (inactive) in test [10]; 13.1% (inactive) in test [11]; 16.1% (inactive) in test [12]. Moreover, in test [2], the inhibition of aggregation is -16.4% (inactive). Further, the nuclei count was 97% in test [2] and 124% in test [3]. Further, the z-score in [4] (setting [13]) was -0.137; in test [4] (setting [14]), -0.093; in [4] (setting [15]) it was 1.06. In addition, the fluorescence slope in test [6] is -0.513 (inactive). Further, the NADPH fluorescence slope in test [7] is 1.2e-05 (inactive). Moreover, in [8], the slope is 0.00542 (inactive). In addition, the compound was classed as inactive in test [9].

As to `C[C@H]1C[C@@H]2[C@H]([C@@H](O)C[C@@]3(C)[C@H]2CC[C@]3(O)C(=O)CO)[C@@]2(C)C=CC(=O)C=C12`, the cell count in test [1] worked out at 665. For the same compound, the inhibition in test [1] was -3.7% (inactive); in test [3], -77.5% (inactive); in test [5], 7.39% (inactive); in [10], 7.13% (inactive); in test [11], 11.3% (inactive); in [12] it was 36.5% (inactive). Moreover, the inhibition of aggregation in [2] was 10.3% (inactive). The values for the nuclei count in test [2] and in test [3] were 101% and 120%, respectively. The figures for the z-score in test [4] (setting [13]), in test [4] (setting [14]) and in [4] (setting [15]) were 1.04, 0.95 and 0.348, respectively. The fluorescence slope in [6] was -0.512 (inactive). Further, the NADPH fluorescence slope in test [7] was -7.2e-05 (inactive). Also, the slope in test [8] is 0.00539 (inactive). Further, the compound was classed as inactive in [9].

Consider `Nc1nnc(-c2cccc(Cl)c2Cl)c(N)n1`, for which, in test [1], the cell count came to 697. For the same compound, the inhibition in test [1] was -8.4% (inactive); in test [3], -39.9% (inactive); in test [5], 1.48% (inactive); in test [10], -6.28% (inactive) and 7.36% (inactive); in [11] it was -2.35% (inactive); in [12] it was 13.8% (inactive). The inhibition of aggregation in test [2] is 2.2% (inactive). In addition, the nuclei count was 112% in test [2] and 139% in test [3]. Moreover, the z-score in [4] (setting [13]) is -0.0756; in [4] (setting [14]), -0.0257; in test [4] (setting [15]) it was 1.16. Moreover, in [6], the fluorescence slope was -0.527 (inactive). In addition, the NADPH fluorescence slope in [7] is -7.1e-06 (inactive). The slope in [8] was 0.00578 (inactive). Also, the outcome in [9] was inactive.

Consider `Cn1c2c(c(=O)n(C)c1=O)C(NC(=O)C(C)(C)C)(C(F)(F)F)C(=O)N2` (stereo not given), for which the cell count in [1] was determined as 538. Also, the inhibition is -3.9% (inactive) in test [1]; -105% (inactive) in test [3]; 5.26% (inactive) in test [5]; 17.2% (inactive) in test [10]; 14.7% (inactive) in test [11]; 16.6% (inactive) in [12]. In addition, in test [2], the inhibition of aggregation was 0.9% (inactive). Further, the figures for the nuclei count in [2] and in [3] were 103% and 131%, respectively. Moreover, the z-score is -0.683 in test [4] (setting [13]), -0.488 in test [4] (setting [14]) and -0.945 in test [4] (setting [15]). Moreover, in [6], the fluorescence slope is -0.51 (inactive). The NADPH fluorescence slope in test [7] was -6.1e-05 (inactive). In addition, the slope in [8] is 0.00635 (inactive). For the same compound, the compound was called inactive in [9].

On to `Cc1cc(N2CCN(C3CCCC3)CC2)n2c(nc3ccccc32)c1C#N`, for which, in [1], the cell count came to 582. Further, the inhibition in [1] is -4.5% (inactive); in [3] it was 6.5% (inactive); in [5], 17.8% (inactive); in test [10], -3.52% (inactive); in [11], 24.6% (inactive); in test [12], 39% (inactive). The inhibition of aggregation in test [2] is 36.4% (active). Also, the figures for the nuclei count in test [2] and in test [3] were 57.7% and 110%, respectively. The z-score in test [4] (setting [13]) is 1.58; in test [4] (setting [14]) it was 0.862; in test [4] (setting [15]), -0.0668. For the same compound, the fluorescence slope in [6] was -0.33 (inactive). Further, in test [7], the NADPH fluorescence slope is -3.1e-05 (inactive). Further, the slope in test [8] was 0.00579 (inactive). Further, in test [9], the call was inactive.

As for `COC(=O)c1cccc(Nc2cc(C)nc(-c3ccccc3O)n2)c1`, the cell count in test [1] came to 614. Also, the inhibition in test [1] was -12.4% (inactive); in test [3], -86.5% (inactive); in [5], 9.91% (inactive); in test [10], 5.5% (inactive); in [11], -10.3% (inactive); in test [12] it was -37.2% (inactive). The inhibition of aggregation in test [2] was -1% (inactive). Further, the nuclei count amounted to 92.7% in test [2] and 118% in test [3]. The z-score was -0.273 in [4] (setting [13]), 0.157 in test [4] (setting [14]) and -0.334 in test [4] (setting [15]). The fluorescence slope in [6] was -0.279 (inactive). Besides, the NADPH fluorescence slope in [7] is -1.2e-05 (inactive). The slope in test [8] was 0.00663 (inactive). In addition, in test [9], the compound was called inactive.

For the compound `O=C(/C=C/c1ccccc1)c1ccccc1`, the cell count in test [1] is 614. The inhibition is -6.5% (inactive) in [1]; -56.5% (inactive) in test [3]; 23.2% (inactive) in [5]; 21.2% (inactive) in [10]; -12.6% (inactive) in test [11]; -54.9% (inactive) in [12]. Also, the inhibition of aggregation in [2] is -4.6% (inactive). Besides, the figures for the nuclei count in test [2] and in test [3] were 98.3% and 113%, respectively. The z-score amounted to 0.266 in test [4] (setting [13]), 0.631 in test [4] (setting [14]) and 0.428 in test [4] (setting [15]). Further, the fluorescence slope in test [6] was -0.452 (inactive). In addition, in test [7], the NADPH fluorescence slope was -2.2e-05 (inactive). Also, in [8], the slope was 0.0047 (inactive). Moreover, the compound was classed as inactive in test [9].

As for `COc1cccc(N2CCN(c3ncnc4c3[nH]c3ccc(F)cc34)CC2C)c1` (stereo not given), the cell count in test [1] was found to be 342. Moreover, the inhibition in test [1] is -7% (inactive); in [3], 11.4% (inactive); in test [5] it was -3.5% (inactive); in test [10], 25.3% (inactive); in test [11], 2.95% (inactive); in test [12], 98.8% (active). The inhibition of aggregation in test [2] was 10.9% (inactive). The nuclei count worked out at 92.8% in test [2] and 127% in test [3]. Moreover, the z-score was 0.762 in [4] (setting [13]), 0.103 in test [4] (setting [14]) and -1.52 in test [4] (setting [15]). Moreover, in test [6], the fluorescence slope was -0.393 (inactive). Also, the NADPH fluorescence slope in [7] is -9.3e-05 (inactive). In addition, the slope in test [8] was 0.00384 (inactive). Besides, in test [9], the compound was classed as inactive.
